Test results: PubChem BioAssay
Calls of active or inactive are those of the source.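 How the source made its calls: active means normalized viability below 100% at a tested concentration; inactive means the rest.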

Assay: drug combination growth inhibition, ovarian cancer – cell-based, oncology-focused library, rucaparib conditional, profiling panel (AID 1508598)
Details: patient-derived ovarian cancer cells, CellTiter-Glo viability, 144 h; at 0.0195 µM; OCI-C5x cells; without rucaparib; stronger effect = lower value

Row | Compound | viability
1 | CNC(=O)c1ccc(N2C(=S)N(c3ccc(C#N)c(C(F)(F)F)c3)C(=O)C2(C)C)cc1F | 95.6% (active)
2 | Cn1cncc1[C@@](N)(c1ccc(Cl)cc1)c1ccc2c(c1)c(-c1cccc(Cl)c1)cc(=O)n2C | 123% (inactive)
3 | O=C(O)c1ccc2c(c1)nc(Nc1cccc(Cl)c1)c1ccncc12 | 126% (inactive)
4 | CC(C)C[C@H](NC(=O)CNC(=O)c1cc(Cl)ccc1Cl)B(O)O | 128% (inactive)
5 | CC1(C)CCC(c2ccc(Cl)cc2)=C(CN2CCN(c3ccc(C(=O)NS(=O)(=O)c4ccc(N[C@H](CCN5CCOCC5)CSc5ccccc5)c(S(=O)(=O)C(F)(F)F)c4)cc3)CC2)C1 | 46.8% (active)
6 | C#Cc1cccc(Nc2ncnc3cc(OCCOC)c(OCCO)cc23)c1 | 120% (inactive)
7 | CC(C)CC(=O)Nc1n[nH]c2c1CN(C(=O)C1CCN(C)CC1)C2(C)C | 130% (inactive)
8 | C=CCn1c(=O)c2cnc(Nc3ccc(N4CCN(C)CC4)cc3)nc2n1-c1cccc(C(C)(C)O)n1 | 102% (inactive)
9 | O=C(O)[C@H](Cc1c[nH]c2ccccc12)N1C(=O)c2ccccc2C1=O | 115% (inactive)
10 | O=C(NC1CCNCC1)c1[nH]ncc1NC(=O)c1c(Cl)cccc1Cl | 118% (inactive)
11 | CC(C)C[C@H](NC(=O)CNC(=O)c1cc(Cl)ccc1Cl)B1OC(=O)CC(CC(=O)O)(C(=O)O)O1 (some centres undefined) | 119% (inactive)

Same assay, conditions: patient-derived ovarian cancer cells, CellTiter-Glo viability, 144 h; at 0.0195 µM; OCI-P5x cells; with rucaparib 20 µM; stronger effect = lower value; 100% = cells with rucaparib alone

Row | Compound | viability
12 | CNC(=O)c1ccc(N2C(=S)N(c3ccc(C#N)c(C(F)(F)F)c3)C(=O)C2(C)C)cc1F | 92.4% (active)
13 | Cn1cncc1[C@@](N)(c1ccc(Cl)cc1)c1ccc2c(c1)c(-c1cccc(Cl)c1)cc(=O)n2C | 98.9% (active)
14 | O=C(O)c1ccc2c(c1)nc(Nc1cccc(Cl)c1)c1ccncc12 | 96% (active)
15 | CC(C)C[C@H](NC(=O)CNC(=O)c1cc(Cl)ccc1Cl)B(O)O | 96.7% (active)
16 | CC1(C)CCC(c2ccc(Cl)cc2)=C(CN2CCN(c3ccc(C(=O)NS(=O)(=O)c4ccc(N[C@H](CCN5CCOCC5)CSc5ccccc5)c(S(=O)(=O)C(F)(F)F)c4)cc3)CC2)C1 | 110% (inactive)
17 | C#Cc1cccc(Nc2ncnc3cc(OCCOC)c(OCCO)cc23)c1 | 103% (inactive)
18 | CC(C)CC(=O)Nc1n[nH]c2c1CN(C(=O)C1CCN(C)CC1)C2(C)C | 75.5% (active)
19 | C=CCn1c(=O)c2cnc(Nc3ccc(N4CCN(C)CC4)cc3)nc2n1-c1cccc(C(C)(C)O)n1 | 88.1% (active)
20 | O=C(O)[C@H](Cc1c[nH]c2ccccc12)N1C(=O)c2ccccc2C1=O | 91% (active)
21 | O=C(NC1CCNCC1)c1[nH]ncc1NC(=O)c1c(Cl)cccc1Cl | 96.7% (active)
22 | CC(C)C[C@H](NC(=O)CNC(=O)c1cc(Cl)ccc1Cl)B1OC(=O)CC(CC(=O)O)(C(=O)O)O1 (some centres undefined) | 97.5% (active)

Same assay, conditions: patient-derived ovarian cancer cells, CellTiter-Glo viability, 144 h; at 0.0195 µM; OCI-P5x cells; without rucaparib; stronger effect = lower value

Row | Compound | viability
23 | CNC(=O)c1ccc(N2C(=S)N(c3ccc(C#N)c(C(F)(F)F)c3)C(=O)C2(C)C)cc1F | 87.7% (active)
24 | Cn1cncc1[C@@](N)(c1ccc(Cl)cc1)c1ccc2c(c1)c(-c1cccc(Cl)c1)cc(=O)n2C | 85.9% (active)
25 | O=C(O)c1ccc2c(c1)nc(Nc1cccc(Cl)c1)c1ccncc12 | 115% (inactive)
26 | CC(C)C[C@H](NC(=O)CNC(=O)c1cc(Cl)ccc1Cl)B(O)O | 116% (inactive)
27 | CC1(C)CCC(c2ccc(Cl)cc2)=C(CN2CCN(c3ccc(C(=O)NS(=O)(=O)c4ccc(N[C@H](CCN5CCOCC5)CSc5ccccc5)c(S(=O)(=O)C(F)(F)F)c4)cc3)CC2)C1 | 101% (inactive)
28 | C#Cc1cccc(Nc2ncnc3cc(OCCOC)c(OCCO)cc23)c1 | 107% (inactive)
29 | CC(C)CC(=O)Nc1n[nH]c2c1CN(C(=O)C1CCN(C)CC1)C2(C)C | 92.9% (active)
30 | C=CCn1c(=O)c2cnc(Nc3ccc(N4CCN(C)CC4)cc3)nc2n1-c1cccc(C(C)(C)O)n1 | 97.6% (active)
31 | O=C(O)[C@H](Cc1c[nH]c2ccccc12)N1C(=O)c2ccccc2C1=O | 97.2% (active)
32 | O=C(NC1CCNCC1)c1[nH]ncc1NC(=O)c1c(Cl)cccc1Cl | 99% (active)
33 | CC(C)C[C@H](NC(=O)CNC(=O)c1cc(Cl)ccc1Cl)B1OC(=O)CC(CC(=O)O)(C(=O)O)O1 (some centres undefined) | 104% (inactive)

Same assay, conditions: patient-derived ovarian cancer cells, CellTiter-Glo viability, 144 h; at 0.0781 µM; OCI-C5x cells; with rucaparib 10 µM; stronger effect = lower value; 100% = cells with rucaparib alone

Row | Compound | viability
34 | CNC(=O)c1ccc(N2C(=S)N(c3ccc(C#N)c(C(F)(F)F)c3)C(=O)C2(C)C)cc1F | 108% (inactive)
35 | Cn1cncc1[C@@](N)(c1ccc(Cl)cc1)c1ccc2c(c1)c(-c1cccc(Cl)c1)cc(=O)n2C | 111% (inactive)
36 | O=C(O)c1ccc2c(c1)nc(Nc1cccc(Cl)c1)c1ccncc12 | 99.7% (active)
37 | CC(C)C[C@H](NC(=O)CNC(=O)c1cc(Cl)ccc1Cl)B(O)O | 88.7% (active)
38 | CC1(C)CCC(c2ccc(Cl)cc2)=C(CN2CCN(c3ccc(C(=O)NS(=O)(=O)c4ccc(N[C@H](CCN5CCOCC5)CSc5ccccc5)c(S(=O)(=O)C(F)(F)F)c4)cc3)CC2)C1 | 14.8% (active)
39 | C#Cc1cccc(Nc2ncnc3cc(OCCOC)c(OCCO)cc23)c1 | 113% (inactive)
40 | CC(C)CC(=O)Nc1n[nH]c2c1CN(C(=O)C1CCN(C)CC1)C2(C)C | 112% (inactive)
41 | C=CCn1c(=O)c2cnc(Nc3ccc(N4CCN(C)CC4)cc3)nc2n1-c1cccc(C(C)(C)O)n1 | 104% (inactive)
42 | O=C(O)[C@H](Cc1c[nH]c2ccccc12)N1C(=O)c2ccccc2C1=O | 109% (inactive)
43 | O=C(NC1CCNCC1)c1[nH]ncc1NC(=O)c1c(Cl)cccc1Cl | 108% (inactive)
44 | CC(C)C[C@H](NC(=O)CNC(=O)c1cc(Cl)ccc1Cl)B1OC(=O)CC(CC(=O)O)(C(=O)O)O1 (some centres undefined) | 101% (inactive)
